Measured values reported in PMC5700166.
Numbering of substitutions follows the chain as printed.

Columns and labels:
Assay in all cases: protein-binding microarray (PBM); PBM: ~300 nM protein, 6 mM HEPES pH 7.8, 80 mM KCl, 0.5 mM EDTA, 0.5 mM EGTA, 6% glycerol, 35 ng/ul poly-dIdC, 1% milk, 1 h, room temperature; Ap Aiptasia and Nv Nematostella (sea anemones) / Co Capsaspora / Aq Amphimedon (sponge) / Dm Drosophila / Hu human; RHD is the Rel homology domain; high values mean tight binding
Conditions in all cases: dsDNA, one strand shown
GST-Ap-NF-kB RHD = target: T1, GST-Ap-NF-kB RHD (Exaiptasia pallida (Aiptasia), UniProt A0A913YAJ5 2-422)
T1 sequence: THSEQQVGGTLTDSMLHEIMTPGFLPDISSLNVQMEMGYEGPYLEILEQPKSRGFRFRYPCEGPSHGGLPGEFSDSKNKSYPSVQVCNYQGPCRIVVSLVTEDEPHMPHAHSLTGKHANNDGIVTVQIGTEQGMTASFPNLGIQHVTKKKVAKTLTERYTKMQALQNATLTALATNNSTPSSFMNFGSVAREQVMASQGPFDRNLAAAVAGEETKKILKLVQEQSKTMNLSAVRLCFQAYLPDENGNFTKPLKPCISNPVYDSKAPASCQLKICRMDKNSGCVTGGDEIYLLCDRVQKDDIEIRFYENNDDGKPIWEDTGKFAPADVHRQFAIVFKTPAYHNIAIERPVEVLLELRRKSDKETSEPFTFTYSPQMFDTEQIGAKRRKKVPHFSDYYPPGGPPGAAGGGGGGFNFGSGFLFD

[1] = target: T2, GST-Nv-NF-kB (Cys allele) (Nematostella vectensis, UniProt E5G601 2-411)
T2 sequence: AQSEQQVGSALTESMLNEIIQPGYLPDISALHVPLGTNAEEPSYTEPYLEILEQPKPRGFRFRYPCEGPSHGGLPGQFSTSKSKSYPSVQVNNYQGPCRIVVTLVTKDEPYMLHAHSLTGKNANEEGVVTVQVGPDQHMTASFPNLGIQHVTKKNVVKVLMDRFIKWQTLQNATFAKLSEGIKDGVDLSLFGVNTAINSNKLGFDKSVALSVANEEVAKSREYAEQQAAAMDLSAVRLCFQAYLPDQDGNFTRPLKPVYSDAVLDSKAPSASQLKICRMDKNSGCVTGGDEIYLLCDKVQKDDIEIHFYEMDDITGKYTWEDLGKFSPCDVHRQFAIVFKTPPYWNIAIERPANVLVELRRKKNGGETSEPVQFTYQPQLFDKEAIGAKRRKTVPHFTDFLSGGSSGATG

[2] = target: T3, GST-Nv-NF-kB (Ser allele) (Nematostella vectensis, UniProt A7UNT2 2-411)
T3 sequence: T2 sequence with Q21R, C66S, S207N, E215Q, V217A, E225K, A268E, D399E

GST-Co-NF-kB = target: T4, GST-Co-NF-kB (Capsaspora owczarzaki, UniProt F1ARL5 200-546)
T4 sequence: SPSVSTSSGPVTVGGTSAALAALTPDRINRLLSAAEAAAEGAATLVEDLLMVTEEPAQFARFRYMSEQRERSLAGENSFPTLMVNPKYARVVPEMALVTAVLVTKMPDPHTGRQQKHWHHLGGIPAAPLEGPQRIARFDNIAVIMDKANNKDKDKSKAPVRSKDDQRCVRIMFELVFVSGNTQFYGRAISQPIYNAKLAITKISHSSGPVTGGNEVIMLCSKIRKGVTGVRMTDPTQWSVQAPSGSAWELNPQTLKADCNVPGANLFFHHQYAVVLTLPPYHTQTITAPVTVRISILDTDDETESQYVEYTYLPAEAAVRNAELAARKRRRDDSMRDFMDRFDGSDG

GST-Dm-Relish = target: T5, GST-Dm-Relish (Drosophila melanogaster, UniProt Q94527 99-473)
T5 sequence: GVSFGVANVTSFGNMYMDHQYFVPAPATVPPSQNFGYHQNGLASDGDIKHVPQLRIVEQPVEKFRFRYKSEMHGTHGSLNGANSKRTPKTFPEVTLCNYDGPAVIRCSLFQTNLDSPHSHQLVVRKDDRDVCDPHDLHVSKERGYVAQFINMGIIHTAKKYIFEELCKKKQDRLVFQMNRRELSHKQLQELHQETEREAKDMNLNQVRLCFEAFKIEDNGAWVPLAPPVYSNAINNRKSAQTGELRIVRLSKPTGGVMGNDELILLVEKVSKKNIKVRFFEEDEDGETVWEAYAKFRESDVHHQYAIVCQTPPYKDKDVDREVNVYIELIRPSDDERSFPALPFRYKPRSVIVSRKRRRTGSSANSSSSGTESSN

GST-Aq-NF-kB = target: T6, GST-Aq-NF-kB (Amphimedon queenslandica, UniProt A9Y5G7 2-389)
T6 sequence: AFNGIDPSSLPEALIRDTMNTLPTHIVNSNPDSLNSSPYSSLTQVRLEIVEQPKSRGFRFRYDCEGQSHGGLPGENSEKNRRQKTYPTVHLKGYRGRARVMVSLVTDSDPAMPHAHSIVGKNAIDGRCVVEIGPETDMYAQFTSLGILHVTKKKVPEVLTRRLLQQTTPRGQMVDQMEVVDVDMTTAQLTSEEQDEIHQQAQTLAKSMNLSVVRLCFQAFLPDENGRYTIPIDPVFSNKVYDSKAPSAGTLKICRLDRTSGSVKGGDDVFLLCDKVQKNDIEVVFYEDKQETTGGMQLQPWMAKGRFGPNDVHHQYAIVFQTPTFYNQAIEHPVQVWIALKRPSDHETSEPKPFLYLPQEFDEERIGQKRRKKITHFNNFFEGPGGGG

GST-Hu-p50 = GST-Hu-p50 (Homo sapiens, UniProt P19838 7-356)
Sequence of GST-Hu-p50 (P19838 7-356): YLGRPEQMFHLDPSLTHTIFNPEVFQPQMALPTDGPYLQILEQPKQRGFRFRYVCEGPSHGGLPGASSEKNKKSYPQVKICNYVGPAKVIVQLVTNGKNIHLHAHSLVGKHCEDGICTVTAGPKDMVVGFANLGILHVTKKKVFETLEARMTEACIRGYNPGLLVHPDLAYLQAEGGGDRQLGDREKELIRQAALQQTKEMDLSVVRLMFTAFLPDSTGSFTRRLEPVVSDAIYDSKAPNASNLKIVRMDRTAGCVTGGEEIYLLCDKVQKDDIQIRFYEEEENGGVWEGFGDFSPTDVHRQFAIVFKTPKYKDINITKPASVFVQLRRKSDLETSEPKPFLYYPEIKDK

Sequence | binding signal (GST-Ap-NF-kB RHD) [z-score] | binding signal [1] [z-score] | binding signal [2] [z-score] | binding signal (GST-Co-NF-kB) [z-score] | binding signal (GST-Dm-Relish) [z-score] | binding signal (GST-Aq-NF-kB) [z-score] | binding signal (GST-Hu-p50) [z-score]
CCGATTAACATCACATGGGAATCTGATGTTAATCGGGTCTTGATTCGCTTGACGCTGCTG | 1 | 2.19 | 2.46 | 1.08 | 1.82 | 1.14 | 1.59
CCGATTAACATCAAATACCCCCATGATGTTAATCGGGTCTTGATTCGCTTGACGCTGCTG | 6.79 | 4.49 | 4.86 | 5.57 | 3.98 | 4.48 | 5.11
CCGATTAACATCAATTCACCCCCTGATGTTAATCGGGTCTTGATTCGCTTGACGCTGCTG | 4.01 | 3.65 | 4.82 | 6.74 | 3.16 | 4.11 | 4.31
CCGATTAACATCAAGGGAGTTCCTGATGTTAATCGGGTCTTGATTCGCTTGACGCTGCTG | 4.53 | 4.56 | 2.92 | 1.22 | 5.02 | 5.71 | 3.7
CCGATTAACATCAAGTTTTCCCCTGATGTTAATCGGGTCTTGATTCGCTTGACGCTGCTG | 8.03 | 8.76 | 11.2 | 10.3 | 6.09 | 6.59 | 6.59
CCGATTAACATCAGGAATATCCCTGATGTTAATCGGGTCTTGATTCGCTTGACGCTGCTG | 2.84 | 3.66 | 2.12 | 1.54 | 2.78 | 6.03 | 3.26
CCGATTAACATCAATATTTCCCCTGATGTTAATCGGGTCTTGATTCGCTTGACGCTGCTG | 8.09 | 10.1 | 13.2 | 10.7 | 5.87 | 6.9 | 7.24
CCGATTAACATCAAAATTCCCCTTGATGTTAATCGGGTCTTGATTCGCTTGACGCTGCTG | 10.1 | 12.5 | 14.2 | 7.63 | 9.78 | 9.63 | 8.23
CCGATTAACATCAGGGAATTACCTGATGTTAATCGGGTCTTGATTCGCTTGACGCTGCTG | 8.44 | 9.55 | 9.14 | 5.01 | 8.83 | 9.49 | 5.8
CCGATTAACATCAATTTACCCCCTGATGTTAATCGGGTCTTGATTCGCTTGACGCTGCTG | 6.21 | 4.95 | 6.18 | 8.79 | 3.42 | 4.56 | 5.04
CCGATTAACATCAAAAGTCCCCTTGATGTTAATCGGGTCTTGATTCGCTTGACGCTGCTG | 8.69 | 9.23 | 8.99 | 3.35 | 9.45 | 7.89 | 7.27
CCGATTAACATCACAATTTCCCCTGATGTTAATCGGGTCTTGATTCGCTTGACGCTGCTG | 8.29 | 9.4 | 12 | 8.61 | 5.96 | 6.69 | 6.74
CCGATTAACATCACGGGGAATCCTGATGTTAATCGGGTCTTGATTCGCTTGACGCTGCTG | 9.87 | 9.94 | 8.84 | 8.28 | 10 | 7.48 | 6.2
CCGATTAACATCAAAAATTACCCTGATGTTAATCGGGTCTTGATTCGCTTGACGCTGCTG | 4.2 | 7.43 | 7.03 | 4.09 | 6.42 | 6.93 | 5.22
CCGATTAACATCAGAGACCCCCCTGATGTTAATCGGGTCTTGATTCGCTTGACGCTGCTG | 4.3 | 3.27 | 2.81 | 2.4 | 5.26 | 3.97 | 3.87
CCGATTAACATCAGGGGATCTTATGATGTTAATCGGGTCTTGATTCGCTTGACGCTGCTG | 7.32 | 7.01 | 7.89 | 3.1 | 6.67 | 6.41 | 6.06
CCGATTAACATCAAGGGGAAAATTGATGTTAATCGGGTCTTGATTCGCTTGACGCTGCTG | 7.28 | 8.8 | 11.5 | 8.77 | 4.19 | 7.23 | 6.72
CCGATTAACATCAGGGAAAACCCTGATGTTAATCGGGTCTTGATTCGCTTGACGCTGCTG | 7.33 | 9.72 | 7.71 | 3.49 | 9.01 | 10.2 | 5.66
CCGATTAACATCAGGGGGGTGGATGATGTTAATCGGGTCTTGATTCGCTTGACGCTGCTG | 4.23 | 3.15 | 4.75 | 3.78 | 3.78 | 4.03 | 4.19
CCGATTAACATCAGGGAAATCCATGATGTTAATCGGGTCTTGATTCGCTTGACGCTGCTG | 4.11 | 5.43 | 5.07 | 3.28 | 5.65 | 5.63 | 3.96
CCGATTAACATCAAGGGAATGCCTGATGTTAATCGGGTCTTGATTCGCTTGACGCTGCTG | 2.72 | 3.58 | 2.83 | 1.06 | 2.97 | 4.2 | 1.87
CCGATTAACATCACGGAATCCCCTGATGTTAATCGGGTCTTGATTCGCTTGACGCTGCTG | 8.93 | 8.59 | 9.68 | 3.45 | 9.36 | 6.48 | 6.67
CCGATTAACATCAGAAATCCCCCTGATGTTAATCGGGTCTTGATTCGCTTGACGCTGCTG | 11.2 | 10.5 | 10.8 | 6.78 | 9.63 | 8.32 | 7.68
CCGATTAACATCAGGGGAAAATATGATGTTAATCGGGTCTTGATTCGCTTGACGCTGCTG | 6.98 | 8.57 | 11.7 | 10.2 | 4.1 | 6.25 | 6.72
